Outcome and AC50 data for five compounds are collected here from PubChem BioAssay (EPA / NIEHS).

For test [1], the target named is Retinoic acid receptor alpha (Homo sapiens) (UniProt P10276). Briefly: ATG_DR5_RAR_CIS: Attagene CIS-FACTORIAL HepG2 Assay for human Retinoic Acid Receptor Alpha (RARE), DR5 submotif (AID 2282934). Particulars: HepG2 Attagene cis-factorial RARE DR5 reporter, mRNA; actives raise or lower the signal. The gist of the method:
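HepG2 cells transiently transfected with multiplexed reporter units; DR5 cis-element drives reporter through endogenous transcription factors. After 24 h dosing, reporter mRNA quantified by RT-PCR, fluorescent labeling, HpaI digestion and capillary electrophoresis; bidirectional fitting versus DMSO.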

The target of test [2] is Estrogen-related receptor gamma (Homo sapiens) (UniProt P62508). Briefly: ATG_ERRg_TRANS: Attagene TRANS-FACTORIAL HepG2 Assay for human Estrogen-Related Receptor gamma (ERRg) (AID 2282977; active = hit-call score of the fitted dose curve at least 0.9, where 1 is the maximum;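 note: hits increase reporter signal over DMSO so potencies reflect activators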). Particulars: HepG2 Attagene TRANS reporter, ERRg transactivation. In short, it runs like this:
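HepG2 cells transiently transfected with multiplexed GAL4-UAS reporter units driven by chimeric NR-Gal4 proteins; 24 h exposure. Reporter mRNA quantified by RT-PCR, fluorescent labelling, HpaI digestion and capillary electrophoresis; gain of signal vs DMSO.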

Test [3] is described as follows: BSK_3C_uPAR: BioMAP Diversity Plus: 3C Assay for Urokinase-type plasminogen activator receptor (uPAR) Biomarker Activity (AID 2282998). The conditions noted are these: BioMAP 3C HUVEC, uPAR biomarker ELISA; actives raise or lower the signal. In short, it runs like this:
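Readout: ELISA for surface uPAR. System: human umbilical vein endothelial primary cells, 24 h after chemical exposure. Analysis: bidirectional fit, DMSO baseline.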

The nature of test [4]: BSK_3C_VCAM1: BioMAP Diversity Plus: 3C Assay for Vascular cell adhesion molecule 1 (VCAM1) Biomarker Activity (AID 2282999). The conditions noted are these: BioMAP 3C HUVEC, VCAM1 ELISA, cytokine-stimulated; actives raise or lower the signal. In short, it runs like this: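 Human umbilical vein endothelial cells (3C system), biomarker read by ELISA 24 h after dosing; bidirectional fit against DMSO baseline. Cytotoxicity tracked by SRB total-protein staining in parallel cultures at biomarker time.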

Test [5] in a line: BSK_4H_Eotaxin3: BioMAP Diversity Plus: 4H Assay for Eotaxin 3 Biomarker Activity (AID 2283000).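 For Outcome: CCL26 protein level quantified by ELISA in parallel with SRB cytotoxicity check.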 Particulars: primary human endothelial cells (HUVEC); actives raise or lower the signal. In short, it runs like this: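 ELISA quantitation of CCL26 (Eotaxin-3) protein from chemically dosed human vascular endothelial cells at 24 h; increases and decreases both scored relative to DMSO-treated baseline.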

Read-out in test [6]: Intercellular Adhesion Molecule 1 (ICAM1), ICAM1 (gene 3383)
The test is described as follows: BSK_3C_ICAM1: BioMAP Diversity Plus: 3C Assay for Intercellular Adhesion Molecule 1 (ICAM1) Biomarker Activity (AID 2283003). Particulars: primary human endothelial cells (HUVEC); actives raise or lower the signal. In short, it runs like this: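 HUVEC primary cells stimulated under 3C conditions; ICAM1 measured by ELISA 24 h after compound dosing. Curves fitted bidirectionally against the DMSO baseline. Overt cytotoxicity checked by SRB staining of parallel cultures.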

Test [7] is described as follows: BSK_3C_Proliferation: Cell Proliferation Assessment in the BioMAP Diversity Plus: 3C Assay (AID 2283006).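 For AC50: potency may reflect either rise or fall in cell number versus DMSO.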 Particulars: primary human endothelial cells (HUVEC). In short, it runs like this:
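Subconfluent HUVEC (3C system) cultured with chemical; relative cell number read at 48 h by sulforhodamine B total-protein staining (0.1% SRB after 10% TCA fixation, 560 nm). Bidirectional fit relative to DMSO.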

Read-out in test [8]: Interleukin-1 alpha (IL1a), IL1A (gene 3552)
Briefly: BSK_BE3C_IL1a: BioMAP Diversity Plus: BE3C Assay for Interleukin-1 alpha (IL1a) Biomarker Activity (AID 2283016). Particulars: primary human bronchial epithelial cells; actives raise or lower the signal. The gist of the method: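 Human primary bronchial epithelial cells, 24 h chemical exposure; IL-1a quantified by ELISA, fitted bidirectionally against DMSO. Cytotoxicity assessed in parallel by SRB total-protein staining at the time of measurement.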

Read-out in test [9]: Monocyte Chemoattractant Protein-1 (MCP1), CCL2 (gene 6347)
Briefly: BSK_3C_MCP1: BioMAP Diversity Plus: 3C Assay for Monocyte Chemoattractant Protein-1 (MCP1) Biomarker Activity (AID 2283017). Particulars: primary human endothelial cells (HUVEC); actives raise or lower the signal. The gist of the method:
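Using human vascular primary endothelium, researchers measured MCP-1 by ELISA 24 h after treatment, with DMSO serving as negative control for bidirectional fitting.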

Read-out in test [10]: Monocyte Chemoattractant Protein-1 (MCP1), CCL2 (gene 6347)
Briefly: BSK_4H_MCP1: BioMAP Diversity Plus: 4H Assay for Monocyte Chemoattractant Protein-1 (MCP1) Biomarker Activity (AID 2283018). The conditions noted are these: primary human endothelial cells (HUVEC); actives raise or lower the signal. The gist of the method:
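Human umbilical vein endothelial cells (4H system) exposed to chemicals for 24 h in 96-well format. MCP-1 measured by ELISA; bidirectional fitting against DMSO, with SRB total-protein staining in parallel cultures for cytotoxicity.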

Read-out in test [11]: Human Leukocyte Antigen - DR isotype (HLADR), HLA-DRA (gene 3122)
Briefly: BSK_3C_HLADR: BioMAP Diversity Plus: 3C Assay for Human Leukocyte Antigen - DR isotype (HLADR) Biomarker Activity (AID 2283019).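 For Outcome: ELISA of cell-surface HLA-DR on HUVEC 24 h after dosing.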 The conditions noted are these: primary human endothelial cells (HUVEC); actives raise or lower the signal. In short, it runs like this:
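Compound added to primary HUVEC cultures, 24 h incubation, then HLA-DR determined by ELISA; endpoint derived by bidirectional fitting relative to DMSO negative control.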

Read-out in test [12]: Interleukin-8 (IL8), CXCL8 (gene 3576)
Briefly: BSK_3C_IL8: BioMAP Diversity Plus: 3C Assay for Interleukin-8 (IL8) Biomarker Activity (AID 2283020). Particulars: primary human endothelial cells (HUVEC); actives raise or lower the signal. The gist of the method:
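Primary human umbilical vein endothelial cells were dosed for 24 h. IL-8 was quantified by ELISA and fitted bidirectionally against DMSO. Cytotoxicity was assessed in parallel cultures by SRB staining at 560 nm.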

Read-out in test [13]: Monokine induced gamma interferon (MIG), CXCL9 (gene 4283)
The test is described as follows: BSK_3C_MIG: BioMAP Diversity Plus: 3C Assay for Monokine induced gamma interferon (MIG) Biomarker Activity (AID 2283021).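 For AC50: MIG protein level measured by immunoassay in the treated endothelial cultures.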 Particulars: primary human endothelial cells (HUVEC); actives raise or lower the signal. The gist of the method: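 HUVEC primary endothelial cultures dosed with chemical; MIG quantified by ELISA at 24 h. Data fitted bidirectionally against DMSO control, with parallel SRB total-protein staining for cytotoxicity.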

Test [14] in a line: BSK_3C_SRB: Viability Assessment in the BioMAP Diversity Plus: 3C Assay (AID 2283023).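 Note: fitted both ways against DMSO so a hit may be signal rise or drop.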 Particulars: primary human endothelial cells (HUVEC). In short, it runs like this: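 Overt cytotoxicity is gauged in parallel confluent HUVEC cultures by SRB total-protein staining at the time of biomarker measurement, 24 h after dosing. Gain or loss of signal is fitted versus DMSO.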
Read-out in test [15]: urokinase plasminogen activator (uPA), PLAU (gene 5328)
Briefly: BSK_BE3C_uPA: BioMAP Diversity Plus: BE3C Assay for urokinase plasminogen activator (uPA) Biomarker Activity (AID 2283038).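 Note: uPA protein level quantified by ELISA in cell cultures; uPA read one day after compound addition.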 The conditions noted are these: primary human bronchial epithelial cells; actives raise or lower the signal. The gist of the method:
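Using confluent primary human lung bronchial epithelial cultures, we dosed chemicals, waited 24 h, then ran a uPA ELISA, fitting bidirectionally against DMSO.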

Read-out in test [16]: Interleukin-1 alpha (IL1a), IL1A (gene 3552)
Briefly: BSK_LPS_IL1a: BioMAP Diversity Plus: LPS Assay for Interleukin-1 alpha (IL1a) Biomarker Activity (AID 2283080). Particulars: primary human HUVEC with PBMC; actives raise or lower the signal. In short, it runs like this: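 Primary human HUVEC and PBMC co-culture stimulated with LPS is dosed and harvested at 24 h. Both increases and decreases in ELISA-measured IL-1a are scored relative to DMSO.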

Test [17] is described as follows: BSK_LPS_PGE2: BioMAP Diversity Plus: LPS Assay for Prostaglandin E2 (PGE2) Biomarker Activity (AID 2283082). The conditions noted are these: primary human HUVEC with PBMC; actives raise or lower the signal. In short, it runs like this: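 HUVEC plus human PBMC co-culture stimulated with LPS; secreted PGE2 quantified by ELISA 24 h after chemical dosing. Activity fitted bidirectionally against DMSO baseline; parallel SRB staining (0.1% SRB after 10% TCA fixation, 560 nm) flags overt cytotoxicity.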

Test [18] can be described thus: ACEA_ER_AUC_viability: ACEA Biosciences xCELLigence Real-Time Cell Analysis on Estrogen Receptor Agonism for Viability (AID 2283782; active = hit-call score of the fitted dose curve at least 0.9, where 1 is the maximum;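 note: continuous compound exposure with impedance area under curve over 80 h; hit means loss of impedance signal meaning reduced cell growth or viability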). The gist of the method: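 T47D cells preconditioned in phenol red-free RPMI with charcoal-stripped FBS, then dosed with 8-point 1:4 series from 100 uM (up to 0.5% DMSO). Impedance monitored up to ~80 h; area-under-curve loss versus DMSO taken as viability.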

A short description of test [19]: CCTE_Harrill_HTTr_Apoptosis_MCF7: CCTE's 6-hour Apoptosis Assessment for the High-Throughput Transcriptomics (HTTr) Platform, in MCF-7 cells cultured in DMEM + 10% fetal bovine serum, Harrill Lab (AID 2284011). The gist of the method:
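Apoptosis in MCF-7 cells grown in DMEM with 10% fetal bovine serum was scored after a six hour exposure by high content imaging of caspase-3/7 activation (CellEvent Caspase 3/7 Green), with DMSO serving as negative control and baseline.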

Test [20] addresses Estrogen receptor (Homo sapiens) (UniProt P03372). The test is described as follows: ATG_ERa_TRANS: Attagene TRANS-FACTORIAL HepG2 Assay for human Estrogen Receptor alpha (ERa) (AID 2282970; active = hit-call score of the fitted dose curve at least 0.9, where 1 is the maximum). The conditions noted are these: HepG2 Attagene TRANS ERa GAL4 reporter, mRNA. The gist of the method: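 Multiplexed cell-based reporter format in HepG2: chimeric ERa-Gal4 protein drives GAL4-UAS reporter transcription. Fluorescent reporter mRNA quantified by capillary electrophoresis 24 hours after dosing; endpoint fitted as signal gain against DMSO.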

Structures are written as SMILES. Results filed as inconclusive are left out. Active and inactive are the calls of the source. Rule for the calls, unless noted: active = hit-call score of the fitted dose curve at least 0.9, where 1 is the maximum; inactive = score below 0.9.

Chain of Estrogen-related receptor gamma (Homo sapiens) (P62508 whole entry, looked up, the tested form may be a part): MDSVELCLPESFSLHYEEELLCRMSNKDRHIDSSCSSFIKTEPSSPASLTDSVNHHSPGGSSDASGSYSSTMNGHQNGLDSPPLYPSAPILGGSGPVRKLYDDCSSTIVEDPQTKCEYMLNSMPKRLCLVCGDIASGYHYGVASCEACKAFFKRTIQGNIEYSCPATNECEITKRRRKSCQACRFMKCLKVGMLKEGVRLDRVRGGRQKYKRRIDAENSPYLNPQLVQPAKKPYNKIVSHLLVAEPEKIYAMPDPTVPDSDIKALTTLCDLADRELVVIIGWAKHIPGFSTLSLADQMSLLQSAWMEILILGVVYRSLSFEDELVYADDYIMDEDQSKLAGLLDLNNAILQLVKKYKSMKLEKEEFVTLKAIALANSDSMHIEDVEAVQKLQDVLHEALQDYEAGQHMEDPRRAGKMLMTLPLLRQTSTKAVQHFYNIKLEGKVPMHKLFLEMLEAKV
Chain of Retinoic acid receptor alpha (Homo sapiens) (P10276 whole entry, looked up): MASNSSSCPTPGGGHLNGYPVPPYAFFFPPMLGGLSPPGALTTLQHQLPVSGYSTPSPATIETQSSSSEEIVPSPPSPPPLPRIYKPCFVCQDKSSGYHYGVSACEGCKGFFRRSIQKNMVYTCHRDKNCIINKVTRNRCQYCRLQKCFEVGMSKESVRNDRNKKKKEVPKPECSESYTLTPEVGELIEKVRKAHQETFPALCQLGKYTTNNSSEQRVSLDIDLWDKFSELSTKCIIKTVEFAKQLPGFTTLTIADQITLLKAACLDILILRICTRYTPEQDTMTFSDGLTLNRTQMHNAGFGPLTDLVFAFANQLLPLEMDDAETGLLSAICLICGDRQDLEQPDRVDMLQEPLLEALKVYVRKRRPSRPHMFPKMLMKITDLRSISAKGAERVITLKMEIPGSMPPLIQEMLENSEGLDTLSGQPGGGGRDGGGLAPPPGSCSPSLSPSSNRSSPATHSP
Chain of Estrogen receptor (Homo sapiens) (P03372 whole entry, looked up, the tested form may be a part): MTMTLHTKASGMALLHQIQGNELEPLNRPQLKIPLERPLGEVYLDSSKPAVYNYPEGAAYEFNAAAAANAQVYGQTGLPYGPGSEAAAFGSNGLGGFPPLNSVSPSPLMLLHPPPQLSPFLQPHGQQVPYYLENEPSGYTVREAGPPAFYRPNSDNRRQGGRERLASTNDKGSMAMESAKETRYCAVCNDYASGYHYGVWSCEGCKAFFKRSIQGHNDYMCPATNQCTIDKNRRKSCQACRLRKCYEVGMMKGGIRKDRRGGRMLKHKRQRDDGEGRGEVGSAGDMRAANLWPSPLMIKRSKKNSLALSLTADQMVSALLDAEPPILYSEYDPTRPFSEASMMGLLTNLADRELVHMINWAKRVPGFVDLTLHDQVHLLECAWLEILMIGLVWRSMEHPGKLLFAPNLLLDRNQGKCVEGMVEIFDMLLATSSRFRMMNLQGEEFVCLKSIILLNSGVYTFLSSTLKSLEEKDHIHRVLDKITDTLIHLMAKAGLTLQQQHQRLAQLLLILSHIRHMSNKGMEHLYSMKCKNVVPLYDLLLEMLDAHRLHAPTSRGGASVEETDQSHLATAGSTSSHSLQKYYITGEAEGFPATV

Regarding `CC(C)C#N`, the outcome in test [1] was inactive.

As to `CC(C)CCCCCCCOC(=O)c1ccccc1C(=O)OCCCCCCCC(C)C`, the outcome in test [2], in test [3], in test [4], in test [5], in test [6] and in [7] was inactive. For the same compound, the result in test [8], in test [9], in [10], in test [11], in test [12] and in test [13] was inactive. In addition, the result in test [14], in test [15], in [16], in test [17], in test [18] and in test [19] was inactive.

Turning to `CC(=O)/C=C/c1ccccc1`, the outcome in test [3], in test [5], in [6], in test [8], in test [9] and in test [10] was inactive. The outcome in [12], in [13], in test [14], in test [15] and in test [17] was inactive. Further, the AC50 in [4] was 20 µM (active); in test [7] it was 23.2 µM (active); in test [11], 26.9 µM (active); in test [16], 20 µM (active).

With `C[C@]12CC[C@H]3[C@@H](CC[C@@]45O[C@@H]4C(O)=C(C#N)C[C@]35C)[C@@H]1CC[C@@H]2O`, the outcome in test [19] was inactive.

As for `O=C1C(Cl)=C(Cl)C(=O)C(Cl)=C1Cl`, the call in test [1], in test [20], in [2], in [15], in test [17] and in [19] was inactive. The AC50 was 9.52 µM (active) in test [3]; 11.9 µM (active) in [4]; 15 µM (active) in test [5]; 25.4 µM (active) in test [6]; 5.26 µM (active) in test [7]; 30.5 µM (active) in test [8]. For the same compound, the AC50 in test [9] is 12.4 µM (active); in test [10], 12.3 µM (active); in [11] it was 6.64 µM (active); in [12], 20 µM (active); in test [13], 29.2 µM (active); in [14] it was 4.97 µM (active). In addition, the AC50 in test [16] is 14 µM (active); in test [18], 81.6 µM (active).
